The test deals with Plasmodium falciparum NF54 stage V gametocytes. Description: viability index relative to DMSO control (fraction); higher = less gametocyte killing. The settings on record: 2.5 µM, incubation time: 72 h. Put shortly: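 Compound at 2.5 µM was incubated for 72 hr at 37°C under low oxygen with P. falciparum NF54 stage V gametocytes (0.75% gametocytemia, 1.25% hematocrit, 10 µl, serum-free screening medium) in 1,536-well plates. Staining used 3 µl of 2.5 µM MitoTracker Red CMXRos plus 0.13% saponin for one to two hours, and red particles of 20–70 µm2 were counted in one imaged field per well. Each viability index is that count relative to the plate mean of solvent-only wells.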

[1] abbreviates: library set: Broad Institute DOS.
[2] abbreviates: library set: Broad Institute Blood Stage.

Each structure is given as a SMILES string. ± gives the uncertainty stated by the source. Over roughly 9,900 compounds, “viability index relative to DMSO control” has its median near 1; the lowest 2% begin near 0.85. This excerpt belongs to a sample that is enriched for the lowest values.

Turning to `C[C@@H]1C/C=C/C[C@@H](c2ccccc2)NC(=O)[C@H](C)N(C)C(=O)c2ccccc2O1.C[C@@H]1C/C=C\C[C@@H](c2ccccc2)NC(=O)[C@H](C)N(C)C(=O)c2ccccc2O1`, the viability index under setting [1] worked out at 1 ± 0.069.

As to `COc1ccc2c3c([C@@H](CO)NC[C@]33CCN(Cc4ccncc4)CC3)n(C)c2c1`, under setting [1], the viability index was 1.01 ± 0.045. Under setting [1], `COc1ccc2c3c([C@H](CO)NC[C@]33CN(Cc4ccc(F)cc4)C3)n(C)c2c1` yielded a viability index of 0.841 ± 0.014. `COc1ccc2c3c([C@@H](CO)NC[C@]33CN(Cc4ccc(cc4)-c4ccccn4)C3)n(C)c2c1` returned a viability index under setting [1] of 0.997 ± 0.019.

Turning to `COc1ccc2c3c([C@H](CO)NC[C@]33CCN(Cc4ccc(cc4)-c4ccccn4)CC3)n(C)c2c1`, under setting [2], the viability index was found to be 0.835 ± 0.04. Consider `COc1ccc2c3c([C@H](CO)NC[C@]33CN(Cc4ccc(cc4)-c4ccccn4)C3)n(C)c2c1`, for which the viability index under setting [1] was found to be 0.934 ± 0.11. Under setting [2], `COc1ccc2c3c([C@@H](CO)NC[C@]33CCN(Cc4ccc(cc4)-c4ccccn4)CC3)n(C)c2c1` registered a viability index of 0.946 ± 0.052. Compound `CO[C@H]1CN(C)C(=O)c2cc(NC(=O)c3cnccn3)ccc2OC[C@H](C)NC[C@H]1C` registered a viability index under setting [1] of 1.09 ± 0.041. Same read-out and setting: with `COc1ccc(-c2ccc([C@H]3[C@H]4CNC[C@@H]3N4S(=O)(=O)c3cn(C)cn3)cc2)cc1` the figure was 1.0563 ± 0.00097; with `O=C(CC1CC1)N1CC2(C1)[C@@H](c1ccccc1)[C@H](CO)N2C(=O)c1ccccn1`, 1 ± 0.013. For `C[C@H]1CN([C@@H](C)CO)C(=O)c2c(c3ccccc3n2C)-c2ccccc2CO[C@H]1CN(C)C`, the viability index under setting [1] worked out at 1.04 ± 0.052. Still for that read-out and setting: with `O=C(C[C@H]1CC[C@H]2NC[C@@H](O)COC[C@@H]2O1)N1CCc2ccccc2C1` the figure was 1.03 ± 0.049; with `O=C(CC1CC1)N1CC[C@@H]2[C@H]1c1cc(-c3ccc(F)cc3)ccc1N[C@@H]2CO`, 1.046 ± 0.009. For `COc1ccc(C#Cc2cccc(-c3nc(C(=O)N4CCN(Cc5ccccc5)CC4)cc4c3[C@@H](CCO)N(S(=O)C(C)(C)C)C4)c2)cc1OC` (stereo partly drawn), under setting [1], the viability index stood at 0.826 ± 0.14.

`CC(C)(C)S(=O)N1Cc2cc(C(=O)NCc3ccc4c(c3)OCO4)nc(-c3cccc(-c4cc5ccccc5o4)c3)c2[C@H]1CCO` (stereo partly drawn): the viability index under setting [1] stood at 0.656 ± 0.04. The same measure, in the same setting: in the case of `COc1ccc(C#Cc2cccc(-c3nc(C(=O)NCc4ccc5c(c4)OCO5)cc4c3[C@@H](CCO)N(S(=O)C(C)(C)C)C4)c2)cc1OC` (stereo partly drawn) it was 0.9061 ± 0.0023; in that of `CC(C)(C)S(=O)N1Cc2cc(C(=O)O)nc(-c3cccc(-c4cc5ccccc5o4)c3)c2[C@@H]1CCO` (stereo partly drawn), 1.03 ± 0.023; in that of `CC(C)(C)S(=O)N1Cc2cc(C(=O)N3CCN(Cc4ccccc4)CC3)nc(-c3cccc(-c4cc5ccccc5o4)c3)c2[C@H]1CCO` (stereo partly drawn), 0.7362 ± 0.0068. On the same count and under the same terms, with `COc1ccccc1-c1cccc(-c2nc(C(=O)N3CCN(C)CC3)cc3c2[C@H](CCO)N([S@@](=O)C(C)(C)C)C3)c1` the figure was 1.03 ± 0.032. As to `COc1ccc(C#Cc2cccc(-c3nc(C(=O)N4CCN(Cc5ccccc5)CC4)cc4c3[C@H](CCO)N(S(=O)C(C)(C)C)C4)c2)cc1OC` (stereo partly drawn), under setting [1], the viability index is 1.04 ± 0.11. Same read-out and setting: with `CC(C)(C)S(=O)N1Cc2cc(C(=O)NCc3ccc4c(c3)OCO4)nc(-c3cccc(-c4cccc(F)c4)c3)c2[C@@H]1CCO` (stereo partly drawn) the figure was 1.04 ± 0.015. On the same count and under the same terms, with `COc1ccc(C#Cc2cccc(-c3nc(C(=O)Nc4ccc(-c5ccccc5)cc4)cc4c3[C@@H](CCO)N(S(=O)C(C)(C)C)C4)c2)cc1OC` (stereo partly drawn) the figure was 1.016 ± 0.0075; with `Cc1ccc(CN2CC(=O)N3[C@H](CO)[C@@H](c4ccc(-c5ccccc5F)cc4)[C@H]3C2)cc1`, 1.05 ± 0.062.

The compound `CC(=O)N1[C@H](CO)[C@@H](c2ccccc2)C12CN(S(=O)(=O)c1ccccc1)C2` came in with a viability index under setting [1] of 1.11 ± 0.03. As for `COC(=O)C[C@H]1CC[C@@H]2[C@H](COc3ccc(NC(=O)Nc4cccc(C#N)c4)cc3C(=O)N2C)O1`, the viability index under setting [1] turned out to be 1.1 ± 0.091. Same read-out and setting: with `O=C(Cc1cccnc1)N1CC(=O)N2[C@H](C1)[C@@H](c1ccc(C#CC3CCCCC3)cc1)[C@@H]2CO` the figure was 0.985 ± 0.11; with `O=C(C1CCOCC1)N1CC(=O)N2[C@H](C1)[C@H](c1ccc(C#CC3CCCCC3)cc1)[C@@H]2CO`, 1.03 ± 0.018; with `C[C@@H]1CN([C@@H](C)CO)C(=O)c2cc(NC(=O)Cn3cnnn3)ccc2O[C@H]1CN(C)Cc1ccc(C(=O)Nc2ccccc2N)cc1`, 1.002 ± 0.0028.

Turning to `O=C(C[C@H]1C[C@@H]2c3cc(NC(=O)Nc4ccccc4)ccc3O[C@@H]2[C@H](CO)O1)NCc1ccccc1`, the viability index under setting [1] was determined as 1.06 ± 0.03. Same read-out and setting: with `Cc1ccc(S(=O)(=O)Nc2ccc3c(c2)CC(=O)N([C@H](C)CO)C[C@@H](C)[C@@H](CN(C)S(=O)(=O)c2ccccc2)O3)cc1` the figure was 0.949 ± 0.021; with `CCCC(=O)N1C[C@]2(CN(Cc3nccs3)C2)c2c([nH]c3cc(OC)ccc23)[C@@H]1CO`, 1 ± 0.024.

`N#C[C@@H]1[C@@H](c2ccccc2-c2ccccc2)[C@H](CO)N1C(=O)Cc1ccncc1` had a viability index under setting [1] of 1.1 ± 0.2. Still for that read-out and setting: with `C[C@H]1CN([C@@H](C)CO)C(=O)c2ccccc2-c2ccccc2CO[C@H]1CN(C)Cc1cccc(C(=O)O)c1` the figure was 0.958 ± 0.034. The same measure, in the same setting: with `O=C(C[C@H]1CC[C@H](NC(=O)C2CC2)[C@H](CO)O1)Nc1ccccc1` the figure was 0.992 ± 0.033; with `O=C(C[C@H]1CC[C@H](NC(=O)C2CC2)[C@@H](CO)O1)Nc1ccccc1`, 0.981 ± 0.031; with `O=C(C[C@H]1CC[C@@H](NC(=O)C2CC2)[C@H](CO)O1)Nc1ccccc1`, 0.839 ± 0.19. On the same count and under the same terms, in the case of `CO[C@H]1CN(C)C(=O)c2cc(NS(=O)(=O)CC(F)(F)F)ccc2OC[C@@H](C)NC[C@H]1C` it was 1.07 ± 0.0046; in that of `CCC(=O)N1CC(=O)N2[C@H](CO)[C@H](c3ccc(C#CCC(C)C)cc3)[C@H]2C1`, 0.956 ± 0.046.

For the origin of these results see the supplement of paper PMC4723716.
